# A selection: hits, their analogues and other compounds. The true share with any hit is near 15%.
# Pf growth 96h – Primary qHTS for delayed death inhibitors of the malarial parasite plastid, 96 hour incubation; Potency, µM (series often up to 28.7 µM), inactives show at the top dose activity change, negative = inhibition, hits mostly inhibitors; actives 6.9% (n = 320,000); AID 504834, 2011; P. falciparum luciferase reporter growth, 96 h; also: potency is read from the fitted curve at half-maximal effect; % is scaled to controls: 0 for no effect and ±100 for the full control effect
#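 Two-generation exposure (96 h) targets delayed-death phenotype. Reporter parasites carrying integrated firefly luciferase, in red cells at 2% hematocrit and 0.05% parasitemia final, kept at 37 C, 5% CO2; luminescence loss indicates inhibition.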
# Pf growth 48h – Primary qHTS for delayed death inhibitors of the malarial parasite plastid, 48 hour incubation; P. falciparum luciferase growth in erythrocytes, 48 h; Potency, µM (top dose mostly 28.7 µM), for the others: top-dose activity change, negative = inhibition, usual class: inhibitors; AID 504832, 2011; actives 5.9% (n = 310,000); also: potency is read from the fitted curve at half-maximal effect; % is scaled to controls: 0 for no effect and ±100 for the full control effect
#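 In quantitative HTS format, infected erythrocytes bearing luciferase-reporter parasites were treated for a single generation at 37 C. Luminescence after adding detection reagent served as the growth measure.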
# SARS PLP yeast – qHTS of Yeast-based Assay for SARS-CoV PLP; S. cerevisiae expressing SARS-CoV PLpro, growth rescue; Potency, µM (highest dose often 32.9 µM), for inactives: at the top dose activity, positive = growth rescue, hits mostly activators; actives 0.19% (n = 330,000); calls by dose curve; also: potency is read from the fitted curve at half-maximal effect; 0% is about no effect; nearly all actives have a fitted effect of over 55% in size
# Sm TGR block – qHTS Assay for the Inhibitors of Schistosoma Mansoni Peroxiredoxins; actives 3% (n = 360,000); purified TGR, DTNB reduction, TNB absorbance 405 nm; Schistosoma mansoni thioredoxin glutathione reductase (TGR), Q962Y6; AID 485364, 2010; Potency, µM (top dose mostly 114 µM), for inactives: top-dose activity change, negative = inhibition, actives largely listed as inhibitors; also: potency is read from the fitted curve at half-maximal effect; % is scaled to controls: 0 for no effect and ±100 for the full control effect; nearly all actives have a fitted effect of over 60% in size
#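 TGR 20 nM + NADPH 100 uM (dispensed conc.), cpd preinc 15 min RT; start with NADPH (500 uM addition) then DTNB (15 mM addition). Kinetic TNB absorbance, 405 nm filter. Four-parameter Hill fit across titration.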
# HCMV antiviral – qHTS Assay for inhibitors of the human cytomegalovirus (HCMV). HFF cells, HCMV-luciferase reporter, 72 h; stronger effect = lower value. actives 4.5% (n = 410,000). AID 1259415, 2018. activity change, negative = inhibition, % at 57.5 µM; in the data active = activity change below about -60%; inconclusive = no clear call, values can overlap the other calls; inactive = above about -39%; also: % is scaled to controls: 0 for no effect and ±100 for the full control effect
#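 Two-dose cell screen: HFF monolayers treated with compounds and infected with luciferase-expressing HCMV at 1 PFU/cell, 72 h at 37C, then lysed for luciferase measurement.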
# HCV inh – qHTS Assay for Inhibitors of Hepatitis C Virus (HCV); Huh7.5.1 HCVcc-Cre infection, luciferase reporter, 44 h; actives 3.4% (n = 340,000); Potency, µM (highest dose often 41.8 µM), without a hit: at the top dose activity change, negative = inhibition, usual class: inhibitors; AID 651820, 2012; also: potency is read from the fitted curve at half-maximal effect; % is scaled to controls: 0 for no effect and ±100 for the full control effect
#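 Infectious HCV cell culture screen: compound-treated cells (1,000/well, pre-plated 4 h) are infected with HCVcc-Cre at roughly 0.5 moi and grown 44 h. Infection is quantified by luciferase signal after 15 min substrate incubation at room temperature.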
# Numbers without * were called inactive; ? = inconclusive; · = no result shown; [ ] = another dose, or the depositor's remark. Unless noted, calls follow the shape of the dose curve; as a rule, active = well fitted curve in the direction sought with a large enough effect; inconclusive = small, poorly fitted or top-dose-only effect, or another doubt; inactive = no such curve, though single readings can be large; an effect the other way counts as inactive or inconclusive.
SMILES,Pf growth 96h,Pf growth 48h,SARS PLP yeast,Sm TGR block,HCMV antiviral,HCV inh
O=C(Nc1ccccc1)N1CC=C(c2ccccc2)CC1,·,170.4%,-2.8%,?,·,8.7%
N=C1c2ccccc2CN1NC(=O)C1CC1,-1.1%,0.0%,8.4%,6.9%,-20.9,33.4%
COc1cc(NC(=O)Cc2nn(C)c(=O)c3ccccc23)cc(OC)c1OC,10.4µM*,13.1µM*,9.8%,5.6%,13.6,?
COc1ccc(-c2noc(-c3cccc(OC)c3OC)n2)cc1,·,·,·,-2.2%,39.7,·
O=Nc1c(O)n(Cc2ccc(Cl)cc2)c2ccccc12,?,13.1µM*,-26.8%,-8.1%,18.5,-9.5%
COc1ccc(C2=Nn3c(nnc3-c3ccccc3F)SC2)cc1OC1CCCC1,·,·,5.6%,·,-74.5*,·
CCCCc1nc2sc3c(=O)n(N)cnc3c2c2c1CCC2,-2.4%[5.75 µM],0.1%,-0.7%,31.9%,-37.2,4.0%
COc1ccc(-c2nnc(SC)o2)c(OC)c1,-0.4%,100.1%,1.4%,1.3%,50.0,-1.7%
CC(OC(=O)c1cccc(S(=O)(=O)N2CCCCCC2)c1)C(=O)Nc1ccc(S(N)(=O)=O)cc1 (stereo not drawn),?,?,0.3%,-7.9%,-17.4,19.4%
CCc1c(-c2ccccc2)nc2sc3c(c2c1N)CCCC3,?,-10.6%,-4.7%,10.4%,-92.0*,25.1µM*
COc1ccc(O)c(CN2CCCC(N3CCN(c4ccc(F)cc4)CC3)C2)c1 (stereo not drawn),?,4.15µM*,-8.1%,-1.0%,5.3,-18.7%
O=S(=O)(Nc1ccc(Cl)cn1)c1ccc(Cl)cc1,?,10.0%,-0.1%,·,0.5,16.9%
CN(C)C1CN(Cc2cn(Cc3cccc(C(F)(F)F)c3)nn2)S(=O)(=O)C1 (stereo not drawn),·,·,·,·,20.1,·
COc1cccc(Oc2nc(-c3ccncc3)nc3ccccc23)c1,?,?,0.2%,3.6%,26.3,?
NC(=O)CN1C(=O)C2(SCC(=O)N2c2cccc(F)c2)c2ccccc21 (stereo not drawn),·,·,·,6.8%,8.7,·
CSc1cccc(NC(C)=O)c1,13.2%,1.7%,8.8%,8.4%,7.3,7.6%
Cc1ccc(Cc2c(C)c(C#N)c3[nH]c4ccccc4n3c2=O)cc1,?,?,-6.7%,-15.9%,-33.5,11.2µM*
CC(C)N1CCc2c(sc(NC(=O)c3ccc4ccccc4c3)c2C(N)=O)C1,9.28µM*,10.4µM*,0.5%,-10.2%,-7.3,8.91µM*
O=C(c1ccccc1)C(CN1CCCC1)c1ccccc1 (stereo not drawn),11.7µM*,?,-46.0%,44.7µM*,-102.9*,?
Cc1ccccc1S(=O)(=O)Oc1ccc2ccc(O)cc2c1,115.9%,55.8%,-5.0%,-7.5%,12.6,22.4µM*
CCCN(C(=O)c1noc2c1COc1ccc(C)cc1-2)c1ccc(Cl)c(Cl)c1,·,·,·,3.8%,19.2,·
O=C(C(Cl)Cl)N1CCN(Cc2ccc3c(c2)OCO3)CC1,79.6%,27.5%,0.9%,0.7%,-74.3*,?
Nc1c(C(=O)c2ccccc2O)cnn1-c1ccc(S(=O)(=O)N2CCOCC2)cc1[N+](=O)[O-],-17.6%,0.3%,-0.3%,·,?,·
O=[N+]([O-])c1ccc(O)c(C=Nc2ccc3c(c2)OCCO3)c1,24.9%,248.4%,-49.3%,-19.1%,20.0,-7.5%
O=C(Nc1ccccc1)N(Cc1ccccc1)CC(O)C(F)(F)F (stereo not drawn),1.5%,-1.0%,3.6%,-22.0%,6.8,5.3%
C[C@@H]1C[C@H]2[C@@H]3CCC4=CC(=O)C=C[C@]4(C)[C@@]3(Cl)[C@@H](O)C[C@]2(C)[C@@]1(OC(=O)c1ccco1)C(=O)CCl,2.08µM*,1.85µM*,·,-31.0%,-73.5*,-22.3%

# Assay outcomes (PubChem)
